Measured values from paper PMC9574860, “Chemical Toolkit for PARK7: Potent, Selective, and High-Throughput” (Journal of Medicinal Chemistry, 2022).
Screen size: about 7,900 compounds; about 400 (5.1%) showed an effect of 50% or more. For the sample, strong results were picked, then their nearest neighbours and some compounds at random.

target: Parkinson's disease protein 7 (PARK7/DJ1) (human, UniProt Q99497); test: primary screen, percent inhibition; read as competition with a fluorescent probe by fluorescence polarization; higher = more effect of the substance; conditions: 100 µM
Sequence (Q99497 whole entry, looked up, the tested form may be a part): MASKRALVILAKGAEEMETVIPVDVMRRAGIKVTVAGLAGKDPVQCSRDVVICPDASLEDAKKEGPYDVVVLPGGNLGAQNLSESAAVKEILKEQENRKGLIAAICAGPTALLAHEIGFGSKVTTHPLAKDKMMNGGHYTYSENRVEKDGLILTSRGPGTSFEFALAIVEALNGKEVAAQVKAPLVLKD
How it was run: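 Covalent fragments at 100 μM final were incubated 2 h with 0.2 μM PARK7, then 20 nM probe JYQ-107 added for a further 2 h. Fluorescence polarization read at 480/520 nm; relative FP loss versus reference controls gave remaining enzyme activity.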

SMILES	Inhibition % [%]
O=S(=O)(F)c1cc(Br)ccc1Cl	88.4
CN(C(=O)C(C#N)=Cc1ccco1)c1ccc(F)cc1	8.11
Cc1ccc(Oc2ccccc2NC(=O)CCl)cc1	2.56
COc1ccc(S(=O)(=O)F)cc1C(=O)O	20.2
CC1(C)OB(c2ccc3c(c2)NC(=O)C3)OC1(C)C	27.3
CC1(C)OB(c2ccc(N)c(O)c2)OC1(C)C	92.7
C=CC(=O)NC1CC(=O)N(CC)C1 (stereo not shown)	8.72
O=c1cn[nH]c(S)n1	74.8
N#CC=C1NC(=O)c2ccccc2S1	28.7
CCc1nc(C#N)cc(NC2CSC2)n1	-3.02
N#Cc1cc(F)ccn1	5.03
O=C(CCl)NCC1CCCO1 (stereo not shown)	5.15
Cc1csc(NC(=O)CCl)n1	-1.74
N#Cc1nccn1Cc1cc(F)cc(F)c1	5.08
Cc1cc(B2OC(C)(C)C(C)(C)O2)sn1	0.986
Cc1nc(C=CC(=O)N2CCc3sccc3C2)cs1	4.01
O=C1NC(C2CC2)C1C1CC1 (stereo not shown)	6.35
C=CC(=O)NC(NC(=O)C=C)c1ccccc1	11.8
C=CC(=O)N1CCCC(N(C)Cc2noc(C)n2)CC1 (stereo not shown)	1.13
Cc1ccnc(NS(=O)(=O)c2ccc(S(=O)(=O)F)cc2)n1	36.3
CC1CCc2ccccc2N1C(=O)CCl (stereo not shown)	100
CN(CC(=O)Nc1ccccc1C(F)(F)F)C(=O)CCl	17.5
Cc1csc(-n2c(C)cc(C(=O)CCl)c2C)n1	51
CC1(C)OB(c2ccc(F)cc2[N+](=O)[O-])OC1(C)C	3.67
CN1C(=O)CCc2cc(C(=O)CCl)ccc21	19.5
O=C(CCl)Nc1ccc([N+](=O)[O-])cc1C(F)(F)F	12.1

SMILES	Inhibition % [%]
CC1(C)OB(c2cnc3ccnn3c2)OC1(C)C	5.87
CSc1ccc(C(=O)CCl)cc1	89.6
CCC(C#N)NS(=O)(=O)c1ccc(S(=O)(=O)F)cc1 (stereo not shown)	31.6
N#Cc1ccc(N2CCCC(N3CCCCCC3)C2)cn1 (stereo not shown)	5.26
O=C(CCl)c1ccc(C(F)(F)F)cc1	12
O=C(CS)Nc1ccccc1F	81.5
C=CC(=O)Nc1ccc2c(c1)N(C)CCO2	52.4
O=C(c1cccs1)N1CCCC(S(=O)(=O)F)C1 (stereo not shown)	73.5
Cl.NCc1cc(=O)[nH]c(S)n1	27.5
NC(=O)c1coc(C(=O)CCl)c1	96.3
COCc1ccc(SC(=O)N(C)C)cc1	7.64
CC(=O)Nc1ccc(C(=O)CCl)cc1	82.5
Cc1nc(SC2CC(C)OC2=O)nc(C)c1C (stereo not shown)	3.23
CCn1ncnc1NS(=O)(=O)c1cccc(S(=O)(=O)F)c1	99
CCOC(=O)N1CCN(C(=O)CCl)CC1	67.8
Cc1cccc(OCCNC(=O)CCl)c1	12.5
Cc1ccc(NC(=O)NC(=O)CCl)cc1	8.73
O=C(Nc1cccc(S(=O)(=O)F)c1)C1CCCC1	99.8
O=C(CCl)Nc1ccc([N+](=O)[O-])cc1	32.8
NC(=O)c1ccc(NC(=O)CCl)cc1	35.3
N#Cc1ncn(CCOc2ccccc2Cl)n1	8.15
C=CC(=O)N1CCCC(C(=O)Nc2nc(C)cs2)C1 (stereo not shown)	5.32
C=C(Cl)CSc1nc(N)cc(N)n1	18.5
Cc1cc(C(=O)CCl)c(C)n1-c1ccccn1	71.3
O=C(CN1CCSC1=O)N1CCN(c2ccccc2)CC1	5.93
C=CC(=O)NC1CC(OC)C12CCC2 (stereo not shown)	3.73

SMILES	Inhibition % [%]
N#CSc1ccc(NC(=O)CCl)c(F)c1	72
O=c1onc(-c2ccccn2)n1C1C=CCCC1 (stereo not shown)	5.08
Cc1nn(C)c(Cl)c1C=CC(=O)N1CCC(C(=O)O)C1.Cl (stereo not shown)	7.34
Cc1ccc(C=CS(=O)(=O)Nc2ccc(C#N)cn2)cc1	11.1
C#CCN1CCN(c2oc(-c3ccco3)nc2C#N)CC1	53.7
O=C(N1CCc2[nH]c3ccc(F)cc3c2C1)n1ccnc1	36.3
O=C(CCl)Nc1ccc(F)cc1	25.3
Cn1cc(S(=O)(=O)Oc2cccc(F)c2)c(=O)n(C)c1=O	5.3
C=CC(=O)NCC(=O)NC1(C)CCCCC1	13.6
Cc1nc(C#N)c(N)nc1Cl	10.2
Cc1conc1NS(=O)(=O)c1ccc(S(=O)(=O)F)cc1	27
C=CC(=O)N1CCCCC1c1noc(C2CC2)n1 (stereo not shown)	29.3
O=C(Cc1ccc(S(=O)(=O)F)cc1)NC1CCCC1	2.81
CCc1nccn1S(=O)(=O)c1ccc(Cl)c(C)c1	1.29
CCN(C(=O)CCl)C(C)c1ccc(F)cc1 (stereo not shown)	9.9
N#Cc1nc(C2CC2)n[nH]1	2.55
N#Cc1cccc(F)n1	4.58
O=S1(=O)CCCC(CCl)C1 (stereo not shown)	-4.37
CC(C)Cn1c(N)c(C(=O)CCl)c(=O)n(C)c1=O	6.06
CC(Cl)Cc1cc2ccc(O)cc2oc1=O (stereo not shown)	12.3
O=C(NCCCS(=O)(=O)F)c1cccs1	98.9
C=CC(=O)Nc1ccc2ccc(=O)n(C)c2c1	7.33
Cc1ccc(S)nn1	28.1
C=CC(=O)NCC1CCC2(CCCC2)O1 (stereo not shown)	4.84
Cl.O=C(CCl)NCCc1cccc2cccnc12	30.3
C=CC(=O)NCC1CCC2(COC(C)C2)O1 (stereo not shown)	2.62

SMILES	Inhibition % [%]
O=C(CCl)Nc1cc2c(cc1[N+](=O)[O-])OCCCO2	3.15
O=C(CCl)Nc1ccc(F)c(Cl)c1	21.3
C=CC(=O)N1CCN(c2ccc(OC)cn2)CC1	5.59
O=C1OCCC1N1CCOC(c2nccs2)C1 (stereo not shown)	13.9
O=C(CCCl)Nc1ccccc1F	6.72
CCc1ccccc1NC(=O)CCl	13.2
CCCC(=O)NC1CCCN(c2ccc(C#N)nc2)C1 (stereo not shown)	5.26
CNC(=O)C(NC(=O)CCl)c1ccccc1 (stereo not shown)	8.83
O=C(CCl)N1c2ccccc2NC(=O)C12CCCC2	42.3
CCOc1cc(C)ccc1S(=O)(=O)n1cccn1	0.108
C=CC(=O)Nc1c(C)nn(C)c1N1CCC1	87.1
CC(=O)Nc1c(C)cc(C)c(C(=O)CCl)c1C	14
CC1(C)C(=O)Nc2ccc(C(=O)CCl)cc21	32.9
C=CC(=O)N(Cc1cccc(-c2cccnc2)c1)C1CC1	12.4
NC(=O)c1ccsc1NC(=O)CCl	84.7
c1cc(OCC2CO2)c2cc[nH]c2c1 (stereo not shown)	-2.42
CCn1c(N)c(C(=O)CCl)c(=O)[nH]c1=O	4.93
NC(=O)Cc1cc(=O)[nH]c(S)n1	52.6
COc1ccc(-c2nc(C#N)c(N3CCCC3)o2)cc1	5.17
COc1ccccc1CNC(=O)n1ccnc1	5.2
CN1C(=O)Cc2cc(C(=O)CCl)ccc21	83.4
N#Cc1nncn1CC(=O)Nc1ccc(C(F)(F)F)cc1	26.2
CC(=O)NCCc1ccc(C(=O)CCl)cc1	70.8
Oc1ccnc(S)n1	2.99
CC(=O)Nc1ccc(NC2SC(=O)NC2=O)cc1 (stereo not shown)	66.6
CN(Cc1cccs1)C(=O)CCl	36.6

SMILES	Inhibition % [%]
CS(=O)(=O)NCCc1ccc(C(=O)CCl)cc1	82.8
COC(=O)Nc1ccc(S(=O)(=O)F)cc1	34.7
O=C(Nc1ccncc1)N1CCC(C2OCCO2)CC1	9.17
O=C(CCl)Nc1cccnc1N1CCCC1	18.8
Cc1cc(C(=O)CCl)c(C)n1-c1ccon1	82.8
Cc1ccoc1C(=O)Nc1cccc(S(=O)(=O)F)c1	7.02
CS(=O)C1(CNC(=O)c2cccc(S(=O)(=O)F)c2)CCC1 (stereo not shown)	97.3
O=C1OCCC1Sc1ncnc2sccc12 (stereo not shown)	6.21
C=CC(=O)N1CCS(=O)(=O)c2ccccc2C1	7.33
C=CC(=O)Nc1nc(COC)cs1	8.35
CCOc1ccncc1S(=O)(=O)Oc1cccc(F)c1	58.4
O=C(CCl)N1N=C(c2ccco2)CC1c1cccs1 (stereo not shown)	12.6
O=C(CCl)NC(=O)Nc1ccc2c(c1)OCCO2	7.05
CCc1cc(S(=O)(=O)n2ccnc2)ccc1OC	7.72
C=CC(=O)NCc1nc2c(s1)COCC2	5.36
N#CC(=Cc1cnn(-c2ccccc2)c1)C(=O)O	10.6
O=C(CCl)Nc1cc(C(F)(F)F)ccc1-n1cncn1	32.5
N#Cc1cnc(OCC(F)(F)F)cn1	4.9
CC(C)c1ccc(NC(=O)CCl)cc1	95.8
C=CC(=O)NCCC1CCCCO1 (stereo not shown)	2.29
Cc1cc(-n2c(C)cc(C(=O)CCl)c2C)no1	7.75
N#Cc1nnc2ccccc2c1N	1.29
O=S(=O)(F)c1coc2ccccc12	10.5
COc1cc(OC(F)F)ccc1B1OC(C)(C)C(C)(C)O1	-1.65
CC1(C)C(=O)NC1c1ccco1 (stereo not shown)	1.96
COCc1cccnc1C#N	2.34
